From PubChem BioAssay AID720648 (The Scripps Research Institute Molecular Screening Center, 2013) come the findings set out here.

Hit rate of the full screen: of about 370,000 compounds, about 3,100 (0.84%) were called active.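 The calls were made as follows: active = inhibition above the mean of compounds lying between control limits plus 3 SD, set per campaign (cut at about 8.5% in these data); inactive = the rest.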 The sample as a whole holds a higher share of actives than the screen did.

For this assay, the target named is Disintegrin and metalloproteinase domain-containing protein 17 (Homo sapiens) (UniProt P78536). Briefly: ADAM17 inhibitors, primary screen, biochemical, QFRET (AID 720648).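 Also: 0% = DMSO-only wells as the low control.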 Conditions: recombinant ADAM17, EDANS/DABCYL FRET peptide cleavage; at 6.95 µM; stronger effect = higher value.
Disintegrin and metalloproteinase domain-containing protein 17 (Homo sapiens), sequence (P78536 215-824 limits assumed): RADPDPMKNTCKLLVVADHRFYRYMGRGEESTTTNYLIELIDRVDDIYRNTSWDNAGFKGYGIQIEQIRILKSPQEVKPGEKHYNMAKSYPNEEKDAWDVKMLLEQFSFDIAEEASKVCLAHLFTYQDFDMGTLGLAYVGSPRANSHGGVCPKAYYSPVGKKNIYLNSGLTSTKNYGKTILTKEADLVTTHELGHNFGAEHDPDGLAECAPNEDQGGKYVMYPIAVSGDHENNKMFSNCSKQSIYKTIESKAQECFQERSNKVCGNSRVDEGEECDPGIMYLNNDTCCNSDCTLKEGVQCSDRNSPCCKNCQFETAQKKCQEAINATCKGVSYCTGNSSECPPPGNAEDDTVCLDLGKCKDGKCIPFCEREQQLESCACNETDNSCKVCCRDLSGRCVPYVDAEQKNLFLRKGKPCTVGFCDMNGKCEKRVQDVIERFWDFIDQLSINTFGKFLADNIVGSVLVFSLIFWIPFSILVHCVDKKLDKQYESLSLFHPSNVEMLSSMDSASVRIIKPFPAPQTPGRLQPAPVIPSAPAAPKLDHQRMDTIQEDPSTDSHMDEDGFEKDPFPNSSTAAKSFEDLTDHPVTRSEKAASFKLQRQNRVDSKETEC
Regarding `COc1ccc(C2CC=C(C(=O)O)C(c3ccccc3F)N2S(=O)(=O)c2ccc(C)cc2)cc1OC` (stereo unspecified), the inhibition was -3.14% (inactive).
As for `COC(=O)C1CN(Cc2cn(Cc3ccc(F)cc3)nn2)CCS(=O)(=O)N1Cc1ccc(Cl)cc1` (stereo unspecified), the figure is 1.41% (inactive); as for `O=C1/C(=C\c2ccsc2)NC(=S)N1c1ccccc1`, 9.7% (active).
Take `O=C(CCCCCN1C(=O)C2C3C=CC(C3)C2C1=O)Nc1ccccn1` (stereo unspecified): the inhibition is 2.59% (inactive).
In the case of `N#Cc1ccccc1OC[C@@H](O)CN1CCC(C(O)(c2ccccc2)c2ccccc2)CC1`, the inhibition is -1.12% (inactive).
For the compound `CCCCCCCCNS(=O)(=O)/C=C/c1cc(C)ccc1CNC(=O)OC(C)(C)C`, the inhibition was -2.49% (inactive).
As for `C=CCN1C(C(=O)OC)CN(Cc2cn(Cc3ccccc3)nn2)CCS1(=O)=O` (stereo unspecified), the figure is 1.41% (inactive).
Regarding `O=C(N1CCOCC1)N1CC[C@H]2[C@H](CCCN2Cc2ccc(F)cc2)C1`, the inhibition is -3.39% (inactive).
For the compound `Cc1cc(C(=O)NN=C/C=C/c2ccco2)n[nH]1`, the inhibition is -5.03% (inactive).
In the case of `CN1C[C@]2(C=C3CCCCC3n3c(=O)n(-c4ccccc4)c(=O)n32)N=C1NC(=O)c1ccccc1` (stereo partly specified), the inhibition was -0.93% (inactive).
As to `COc1ccc(NS(=O)(=O)c2ccc(O)c(C(=O)OCC(=O)NC3CCCCC3)c2)cc1`, the inhibition is -2.64% (inactive).
To `COC(=O)c1c(C)[nH]c(C(=O)/C=C/c2ccc(Cl)cc2)c1C` belongs 9.17% (active); to `CN1C(=O)C(CC(=O)Nc2ccccc2)S/C1=N/c1nccs1` (stereo unspecified), -3.53% (inactive); to `CC(CCN1CCC(C(O)(c2ccccc2)c2ccccc2)CC1)Oc1ccc(C(F)(F)F)cc1` (stereo unspecified), 3.8% (inactive).
In the case of `COc1ccc(C(CCN(Cc2ccc(OC)c(OC)c2)C(=O)CCl)c2ccccc2)cc1` (stereo unspecified), the inhibition was 12.5% (active).
For the compound `COc1ccc(CC(=O)c2ccc(O)cc2O)cc1OC`, the inhibition is 9.65% (active).
With `COc1ccc(-n2c(SCC(=O)NC3CCCC3)nnc2-c2ccncc2)cc1`, the inhibition was -3.54% (inactive).
To `Clc1ccc(C(Cn2ccnc2)OCc2ccsc2Cl)c(Cl)c1` (stereo unspecified) belongs 8.72% (active).
With `N[C@@H](Cc1ccccc1)C(=O)N1CCC[C@@H]1C(=O)N1CCC2CCN(S(=O)(=O)c3ccccc3)CC21` (stereo partly specified), the inhibition is -3.15% (inactive).
Take `CCOC(=O)C1CCN(C(=O)C(C)(C)NC(=O)Nc2ccc(F)c(F)c2)CC1`: the inhibition was 0.09% (inactive).
Turning to `COc1ccc(CSc2nnc(-c3cccc(C)c3)n2C)cc1`, the inhibition is -0.21% (inactive).
To `O=C(C[C@H]1C(=O)N(c2ccc(F)c(F)c2)C[C@@H]1Cc1ccccc1)Nc1ccccc1` belongs 9.24% (active); to `COC(=O)[C@]12C[C@H](CC(=O)N3CCOCC3)C(=O)N(Cc3ccc(Cl)cc3Cl)C1=C[C@H](COCc1ccccc1)O[C@@H]2C`, 0.56% (inactive); to `COc1ccc(CCNc2cc(N3CCN(C(=O)c4ccccc4OC)CC3)ccc2[N+](=O)[O-])cc1OC`, -5.46% (inactive).
Regarding `CC(=O)c1ccc(Cc2ncc(C(F)(F)F)cc2Cl)s1`, the inhibition was -2.56% (inactive).
As for `Cc1ccc(C2CC(c3cccc(NS(C)(=O)=O)c3)=NN2S(C)(=O)=O)cc1` (stereo unspecified), the inhibition is -2.2% (inactive).
To `Cc1ccc(/C=N/NC(=O)CSc2nc3ccccc3o2)cc1` belongs 10.3% (active).
To `COc1cccc2c(O)cc(=O)n(C)c12` belongs -4.7% (inactive); to `C#CCCN([C@H](C(=O)OC)C(C)C)S(=O)(=O)c1ccc(F)cc1Br`, 2.67% (inactive); to `CSCCC(NC(=O)COc1ccccc1)C(=O)N1CCN(c2cccc(C(F)(F)F)c2)CC1` (stereo unspecified), 0.72% (inactive).
Turning to `Cc1ccc(NC(=O)Nc2cc(C)nn2-c2ccccc2)cc1`, the inhibition was -1.4% (inactive).
Take `CC(C)(C)[C@H]1C=C(C(=O)NCc2ccccc2)O[C@@H](OCc2ccc(CO)cc2)C1`: the inhibition is 2.4% (inactive).
To `CCCCNC(=O)C[C@H]1C[C@@]2(C(=O)OC)C(=C[C@H](COCc3ccccc3)O[C@@H]2C)N(Cc2ccc(Cl)cc2Cl)C1=O` belongs 1.2% (inactive); to `Cc1cc(C)cc(NC(=S)NCCc2c[nH]c3ccccc23)c1`, 16.1% (active); to `O=C(C(=O)N1CCC(CNS(=O)(=O)Cc2ccccc2)CC1)c1cc2ccccc2o1`, -3.01% (inactive).
To `COc1cccc(C2CC(c3cccs3)=NN2C(=O)CSC2=NCCS2)c1OC` (stereo unspecified) belongs -4.82% (inactive).
With `CC(C)N(C(=O)[C@H]1C[C@H](CC(=O)NC(C)(C)C)C(=O)N2CCc3c([nH]c4ccc(Cl)cc34)[C@]12C)C(C)C`, the inhibition is 8.65% (active).
For the compound `O=C(CSc1nnc(COc2ccccc2)n1Cc1ccco1)c1ccc2ccccc2c1`, the inhibition is 8.38% (inactive).
To `CC1Cc2ccccc2N1S(=O)(=O)c1cccc(C(=O)OCC(=O)N2CCOCC2)c1` (stereo unspecified) belongs -5.91% (inactive); to `COc1ccc(CN(C)C(=O)CC(c2ccccc2)c2ccccc2)cc1`, 11% (active); to `COc1cccc(CNc2ncc(-c3ccccc3)n2C)c1`, 5.33% (inactive).
To `Cc1ccc(CN2CCCCC(NC(=O)C3CCCCC3)C2=O)cc1` (stereo unspecified) belongs 1.84% (inactive); to `O=C(CSCc1ccc([N+](=O)[O-])cc1)Nc1cccc(C(=O)Nc2ccccc2C(=O)O)c1`, 0.74% (inactive).
Turning to `Cc1[nH]nc(-c2ccc(OCc3cnn(-c4ccccc4)c3)cc2O)c1Oc1ccc(Cl)cc1`, the inhibition was 0.84% (inactive).
To `CC(NCc1ccco1)C(=O)N1CCCCC1` (stereo unspecified) belongs 0.39% (inactive); to `COC(=O)[C@H](C(C)C)N(CCCc1cn(Cc2ccccc2)nn1)S(=O)(=O)c1ccc(F)cc1Br`, 2.02% (inactive).

The term inhibition denotes the drop in the measured response relative to a control, in per cent.
